Compound activity from PubChem BioAssay.
In the library only some 19% were active in any assay of this set; here they are far more common.
HT1080NT lethal – kills 2HG-producing HT-1080-NT fibrosarcoma cells | HT-1080-NT fibrosarcoma viability, CellTiter-Glo ATP luminescence, 48 h | Potency, µM (series often up to 46.1 µM), for the others: at the highest dose activity, negative = less viability, usual class: cytotoxic | actives 1.6% (n = 360,000);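 further: NT is the 2HG producing partner of a matched IDH1 knockdown line; potency means the concentration at half of the fitted maximal effect; 0% = DMSO-treated cells and -100% = media-only wells without cells; nearly all actives have a fitted effect of over 55% in size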
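Viability by CellTiter-Glo luminescence after 48 h compound exposure at 37C of HT-1080-NT cells (750/well, RPMI, 5% FBS). % activity scaled between DMSO wells and medium-only wells, then curve-fitted and categorized by curve class.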
TDP1 cell noCPT – qHTS for Inhibitors of human tyrosyl-DNA phosphodiesterase 1 (TDP1): qHTS in cells in absence of CPT; AID 686978, 2013; Potency, µM (titrated, usually from 46.2 µM), for the others: top-dose activity change, negative = growth inhibition, hits mostly inhibitors; actives 15% (n = 420,000); DT40 Tdp1-/- hTDP1 cells, no CPT, ATP luminescence, 48 h; further: potency means the concentration at half of the fitted maximal effect; nearly all actives have a fitted effect of over 55% in size
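A cellular qHTS used chicken DT40 cells lacking endogenous Tdp1 but carrying stably transfected human TDP1. Compounds were applied without camptothecin, and cell growth kinetics were judged by ATP-dependent luminescence after ≥48 hr.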
HT1080 IDH1KD tx – toxicity to HT-1080 IDH1 knockdown cells (counter line); HT-1080 IDH1 knockdown viability, ATP luminescence, 48 h; Potency, µM (titrated, usually from 46.1 µM), without a hit: at the highest dose activity, negative = toxicity, actives largely listed as cytotoxic; actives 2% (n = 360,000); AID 686971;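 further: potency means the concentration at half of the fitted maximal effect; 0% = DMSO wells and -100% = cell-free medium wells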
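In this qHTS, HT-1080 cells depleted of IDH1 are exposed for 48 h at 37 °C to compound titrations. Toxicity is scored from CellTiter-Glo luminescence, with DMSO as full viability and medium alone as none.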
DT40 TDP1 CPT – DT40-hTDP1 cell growth loss with CPT | chicken DT40 Tdp1-/-;hTDP1 cells + 20 nM CPT, ATP luminescence, 48 h | Potency, µM (highest dose often 46.2 µM), for the others: at the top dose activity change, negative = growth inhibition, hits mostly inhibitors | actives 12% (n = 420,000) | AID 686979; further: potency means the concentration at half of the fitted maximal effect; nearly all actives have a fitted effect of over 55% in size
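Chicken DT40 Tdp1-/- cells stably complemented with human TDP1 were seeded at 400 cells/well in medium containing 20 nM camptothecin, exposed to pin-transferred compounds, and grown at 37 °C for at least 48 hr. Viability was read as ATP luminescence.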
IL-1B inflam inh – inhibitors of inflammasome signaling (IL-1 beta secretion); THP-1 LPS/ATP IL-1B secretion, AlphaLISA, 16 h; active compounds read low; activity change, % at 57.5 µM; AID 743279; actives 4.7% (n = 360,000); in the data active means activity change below about -50%; inconclusive means mostly about -30% to -49%
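THP-1 cells pretreated 1 hr with compounds (up to 57.5 uM final), then stimulated with LPS (250 ng/mL final) plus ATP (1.25 mM final); secreted IL-1B measured by AlphaLISA after 16 hr, decreased signal indicating inhibition.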
An asterisk follows results filed as active; ! = a repeat was not active. Unless noted, the call rests on the fitted dose curve; in most records, active means well fitted curve in the direction sought with a large enough effect; inconclusive means small, poorly fitted or top-dose-only effect, or another doubt; inactive means no such curve, though single readings can be large; an effect the other way counts as inactive or inconclusive. Unless noted, on the % scale 0 is the no-effect control and ±100 the full control effect.

`Cc1nn(-c2ccc(N3CCCCC3)nn2)c(C)c1CCC(=O)Nc1ccc(F)c(F)c1` gave HT1080NT lethal -29%, TDP1 cell noCPT -28%, HT1080 IDH1KD tx -20%, DT40 TDP1 CPT inconclusive and IL-1B inflam inh -13.
For COC(=O)c1ccc(NC(=O)C(=O)c2cn(CC(=O)N3CCOCC3)c3ccccc23)cc1 the results were HT1080NT lethal 0%, TDP1 cell noCPT -17%, HT1080 IDH1KD tx -2%, DT40 TDP1 CPT 0% and IL-1B inflam inh 11.
Screening O=C(On1c(-c2ccccc2)nc2ccccc2c1=O)c1ccco1 returned HT1080NT lethal -25%, TDP1 cell noCPT 23µM*, HT1080 IDH1KD tx -15%, DT40 TDP1 CPT 23µM* and IL-1B inflam inh -25.
`COc1ccc(/C=C/C(=O)c2ccc(C(=O)/C=C/c3ccc(OC)c(OC)c3)cc2)cc1OC` gave HT1080NT lethal -10%, TDP1 cell noCPT 5.8µM*, HT1080 IDH1KD tx 0%, DT40 TDP1 CPT 7.3µM* and IL-1B inflam inh -25.
For COc1ccc2c(c1)OC[C@H]1[C@H]2N2C(=O)CN(Cc3ccccc3)C(=O)[C@@]2(C)[C@H]1c1ccccc1 the results were HT1080NT lethal -1%, TDP1 cell noCPT inconclusive, HT1080 IDH1KD tx -1%, DT40 TDP1 CPT 18µM* and IL-1B inflam inh -54*.
`C/C(=N\NC(=O)c1cc(-c2cccnc2)nc2ccccc12)c1ccccc1O` gave HT1080NT lethal -11%, TDP1 cell noCPT 3.7µM*, HT1080 IDH1KD tx 9.2µM*, DT40 TDP1 CPT 4.6µM* and IL-1B inflam inh 63.
Cc1ccc(NC(C(N)=O)c2c(C)[nH]c(=O)[nH]c2=O)cc1 (stereo unspecified) was read as HT1080NT lethal 7%, TDP1 cell noCPT -10%, HT1080 IDH1KD tx 11%, DT40 TDP1 CPT -14% and IL-1B inflam inh -18.
`COc1cc(NC(=O)c2cc([N+](=O)[O-])ccc2N2CCOCC2)ccc1NC(=O)c1ccco1` gave HT1080NT lethal -5%, TDP1 cell noCPT -14%, HT1080 IDH1KD tx -4%, DT40 TDP1 CPT -27% and IL-1B inflam inh -6.
For CC1CCCC(C)N1/N=C/c1ccc(N(C)C)cc1 (stereo unspecified) the results were HT1080NT lethal 13%, TDP1 cell noCPT 11%, HT1080 IDH1KD tx 10%, DT40 TDP1 CPT 15% and IL-1B inflam inh -1.
For CC(C)(C)c1ccc(S(=O)(=O)Nc2ccc(Cc3ccncc3)cc2)cc1 the results were HT1080NT lethal -7%, TDP1 cell noCPT 16µM*, HT1080 IDH1KD tx inconclusive, DT40 TDP1 CPT inconclusive and IL-1B inflam inh inconclusive.
For Cc1cc(C)c(C)c(S(=O)(=O)NC(C)C(=O)O)c1C (stereo unspecified) the results were HT1080NT lethal -9%, TDP1 cell noCPT -3%, HT1080 IDH1KD tx -3%, DT40 TDP1 CPT -4% and IL-1B inflam inh -22.
`CC(C)(C)NC(=O)[C@@H]1C[C@@H]2CCCC[C@@H]2CN1C[C@@H](O)[C@H](Cc1ccccc1)NC(=O)[C@H](CC(N)=O)NC(=O)c1ccc2ccccc2n1` gave HT1080NT lethal 21µM*, TDP1 cell noCPT 15µM*, HT1080 IDH1KD tx 23µM*, DT40 TDP1 CPT inconclusive and IL-1B inflam inh -61*!.
For CCOC(=O)c1cc(-c2ccccc2)n(CC(=O)Nc2ccc(OC)cc2)c1C the results were HT1080NT lethal -9%, TDP1 cell noCPT inconclusive, HT1080 IDH1KD tx -8%, DT40 TDP1 CPT -29% and IL-1B inflam inh -9.
Screening COc1ccc(CCNC(=O)c2ccc(S(=O)(=O)N(C)c3ccccc3)cc2)cc1OC returned HT1080NT lethal 2%, TDP1 cell noCPT 23µM*, HT1080 IDH1KD tx -1%, DT40 TDP1 CPT inconclusive and IL-1B inflam inh 30.
For COc1ccccc1C(=O)NC(=O)Nc1cccc(Cl)c1 the results were HT1080NT lethal -9%, TDP1 cell noCPT inconclusive, HT1080 IDH1KD tx 1%, DT40 TDP1 CPT -7% and IL-1B inflam inh -3.
`Cc1ccccc1C1(O)c2ccccc2-c2ccccc21` gave HT1080NT lethal -2%, TDP1 cell noCPT 15µM*, HT1080 IDH1KD tx 1%, DT40 TDP1 CPT 23µM* and IL-1B inflam inh 16.
Screening COCCNC(=S)N(CCc1c(C)[nH]c2ccc(F)cc12)Cc1ccc(C)cc1 returned HT1080NT lethal inconclusive, TDP1 cell noCPT 18µM*, HT1080 IDH1KD tx inconclusive, DT40 TDP1 CPT inconclusive and IL-1B inflam inh -73*.
CCn1c(=O)c2cc(C(=O)N3CCOCC3)sc2c2ccccc21 was read as HT1080NT lethal 16%, TDP1 cell noCPT inconclusive, HT1080 IDH1KD tx 2%, DT40 TDP1 CPT -21% and IL-1B inflam inh -20.
Screening CC#C[C@@H](CC)c1ccc2ccn(C)c2c1 returned HT1080NT lethal 4%, TDP1 cell noCPT inconclusive, HT1080 IDH1KD tx 17%, DT40 TDP1 CPT inconclusive and IL-1B inflam inh -4.
Screening COC(=O)c1c(-c2cccs2)csc1NC(=O)COc1ccccc1 returned TDP1 cell noCPT 21µM* and DT40 TDP1 CPT 16µM*.
CC(=O)N1CCCc2cc(S(=O)(=O)NCc3ccc(N(C)C)cc3)ccc21 was read as TDP1 cell noCPT 21µM* and DT40 TDP1 CPT inconclusive.
Screening COc1cc(OC)cc(-c2nc3ccccc3c(=O)n2OC(=O)c2ccccc2C)c1 returned HT1080NT lethal inconclusive, TDP1 cell noCPT -26%, HT1080 IDH1KD tx inconclusive, DT40 TDP1 CPT inconclusive and IL-1B inflam inh -61*.
COc1ccc(CN2C(=O)C(CC(C)C)Nc3ncnc(N4CCN(c5ccccn5)CC4)c32)cc1 (stereo unspecified) was read as HT1080NT lethal -19%, TDP1 cell noCPT inconclusive, HT1080 IDH1KD tx inconclusive, DT40 TDP1 CPT inconclusive and IL-1B inflam inh -58*.
Screening O=C(CN1CCN(S(=O)(=O)N2CCCCCC2)CC1)Nc1ccc(Br)cc1 returned HT1080NT lethal -4%, TDP1 cell noCPT inconclusive, HT1080 IDH1KD tx -2%, DT40 TDP1 CPT inconclusive and IL-1B inflam inh -27.
For COc1ccc(-c2nc3ccccc3c(=O)n2O)cc1 the results were HT1080NT lethal inconclusive, TDP1 cell noCPT 26%, HT1080 IDH1KD tx inconclusive, DT40 TDP1 CPT -14% and IL-1B inflam inh -22.
Screening Cc1nn(Cc2ccccc2Cl)c(C)c1NC(=O)CCCn1nc([N+](=O)[O-])c(Cl)c1C returned HT1080NT lethal 5%, TDP1 cell noCPT inconclusive, HT1080 IDH1KD tx 3%, DT40 TDP1 CPT inconclusive and IL-1B inflam inh -8.
`CCCCOC(=O)n1c(=S)oc2cc(Cl)ccc21` gave HT1080NT lethal -1%, TDP1 cell noCPT 23µM*, HT1080 IDH1KD tx -3%, DT40 TDP1 CPT 8.2µM* and IL-1B inflam inh inconclusive.
For CC(C)Cn1c(=O)c2ccccc2n2c(CCC(=O)N3CCN(c4ccccc4F)CC3)nnc12 the results were TDP1 cell noCPT 23µM* and DT40 TDP1 CPT 23µM*.
For CC(OC(=O)c1ccc(Cl)nc1)C(=O)N1CCc2ccccc21 (stereo unspecified) the results were HT1080NT lethal -22%, TDP1 cell noCPT -17%, HT1080 IDH1KD tx -12%, DT40 TDP1 CPT 0% and IL-1B inflam inh -4.
